Measured values: PubChem BioAssay AID651661 (Broad Institute, 2012)
Where “and” joins values, the source holds several entries; their conditions need not be identical. Identical values can stand only once. Among all 350,000 compounds or so, about 2,300 (0.66%) were called active.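 How the source made its calls: active means mean inhibition of at least 50% after viability correction, with every replicate also passing that limit; inconclusive means mean reaches 50% but only one of two replicates passes; inactive means the rest.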 The sample as a whole holds a higher share of actives than the screen did. More than one record can exist for a structure, and the calls need not agree.

experiment: blockers of EWS/Fli transcriptional output – A673 cells, NR0B1 luciferase, luminescence, MLPCN library, primary screen (AID 651661); settings: A673 NR0B1-luciferase reporter, viability-normalised; at 12.6 µM; stronger effect = higher value;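 further: firefly luciferase signal divided by Alamar Blue viability fluorescence both relative to DMSO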

SMILES	inhibition
O=C([C@H]1[C@H](CO)[C@H]2Cn3c(cccc3=O)[C@@H]1N2Cc1cocn1)N1CCCCC1	-0.44% (inactive)
CC(C)c1cc(C(=O)NC2CCCCCC2)c2ccccc2n1	-3.93% (inactive)
O=C(CCl)N(Cc1cccc([N+](=O)[O-])c1)c1cccc(Cl)c1	60% (active)
Cc1ccc(-c2nc3ccc(Br)cn3c2Cc2ccccc2C(F)(F)F)cc1	-71.5% (inactive)
C(=N\Nc1ccc2ccccc2n1)/c1ccc2c(c1)OCO2	59.1% (active)
O=C(C1CCCC1)N1CC(=O)N2[C@H](C1)[C@@H](c1ccc(-c3ccccc3F)cc1)[C@@H]2CO	-3.17% (inactive)
CS(=O)(=O)N1CCN(C(=O)c2cc3ccccc3oc2=O)CC1	-13.4% (inactive)
CC(C)OCCCNC(=O)CN1C(=O)/C(=C/c2ccccc2F)Oc2ccccc21	-9.7% (inactive)
O=C(Nc1ccc(N2CCCCC2)cc1)c1cc(S(=O)(=O)N2CCOCC2)ccc1F	0.758% (inactive)
CCOCCC(=O)Nc1ccc2c(c1)c(=O)n(C)n2-c1ccc2ccccc2c1	56.3% (active)
C[C@H](CO)N1C[C@H](C)[C@@H](CN(C)Cc2ccncc2)Oc2ncc(C#CC3CC3)cc2C1=O	-3.48% (inactive)
CCCN1C[C@@H](C)[C@@H](OC)CN(C)C(=O)c2cc(NC(=O)C3CCC3)ccc2OC[C@H]1C	4.62% (inactive)
C[C@@H]1CN([C@H](C)CO)C(=O)c2cc(C#Cc3cccc(F)c3)cnc2O[C@H]1CN(C)Cc1ccccn1	6.4% (inactive)
N#Cc1cccc(-c2ccc(C3[C@H]4CNC[C@@H]3N4S(=O)(=O)c3ccc(-c4ccccc4)cc3)cc2)c1 (stereo partly drawn)	3.68% (inactive) and -7.87% (inactive)
C[C@@H](O)C#Cc1ccc([C@H]2[C@H]3CN(C(=O)c4ccc5c(c4)OCO5)CCCCN3[C@H]2CO)cc1	-9.79% (inactive)
C[C@@H]1CN([C@@H](C)CO)C(=O)Cc2cc(NC(=O)CCCCCC(=O)Nc3ccccc3N)ccc2O[C@H]1CN(C)C(=O)Nc1ccc(C(F)(F)F)cc1	8.79% (inactive)
CNC[C@H]1OCCCC[C@@H](C)Oc2ccc(NC(=O)c3ccncc3)cc2C(=O)N([C@H](C)CO)C[C@H]1C	0.415% (inactive)
Cc1ccc(-c2nc3ccc(Cl)cn3c2Cc2ccccc2)cc1	-80.4% (inactive)
NC1=CC(=O)C(=O)c2cccnc21	57.3% (active)
CC(C)NC(=O)N1[C@H](C#N)[C@H](c2ccc(C#CC3CCCCC3)cc2)[C@H]1CO	19.7% (inactive)
COc1ccccc1-n1c(CNC(=O)c2ccccc2)nnc1SCC(=O)Nc1nnc(C)s1	4.12% (inactive)
CO[C@@H]1CN(C)C(=O)c2cc(NC(=O)c3ccc(F)cc3)ccc2OC[C@H](C)N(C(=O)CN(C)C)C[C@H]1C	1.32% (inactive)
C[C@H](CO)N1C[C@H](C)[C@@H](CN(C)S(=O)(=O)c2cn(C)cn2)OCCCC[C@H](C)Oc2ccc(NC(=O)Cc3ccccc3)cc2C1=O	2.69% (inactive)
CO[C@H]1CN(C)C(=O)c2ccc(NC(=O)C3CCC3)cc2OC[C@@H](C)NC[C@H]1C	10.2% (inactive)
O=C(c1cnccn1)N1CC(=O)N2[C@H](C1)[C@@H](c1ccc(C#CC3CCCCC3)cc1)[C@@H]2CO	-6.01% (inactive)

SMILES	inhibition
Cc1noc(C)c1NC(=O)Nc1ccc2c(c1)CC(=O)N([C@H](C)CO)C[C@@H](C)[C@@H](CN(C)Cc1ccncc1)O2	-1.93% (inactive)
COc1cccc(NC(=O)C[C@H]2CC[C@@H]3[C@H](COc4ccc(NC(C)=O)cc4C(=O)N3C)O2)c1	-0.492% (inactive)
Cc1ccc(CS(=O)(=O)c2ncc(Cl)c(C(=O)Nc3nnc(C)s3)n2)cc1	67.7% (active)
COc1ccccc1S(=O)(=O)N1C[C@@H]2N[C@H](C1)C2c1ccc(-c2cccc(C)c2)cc1 (stereo partly drawn)	61.1% (active) and 2.71% (inactive)
C[C@@H]1CCCCO[C@H](CN(C)CC2CC2)[C@@H](C)CN([C@H](C)CO)C(=O)c2cc(NC(=O)Nc3ccc(F)cc3)ccc2O1	-1.94% (inactive)
C[C@H]1CCCCO[C@H](CN(C)CC2CCCCC2)[C@@H](C)CN([C@@H](C)CO)C(=O)c2cc(NS(=O)(=O)c3ccc(Cl)cc3)ccc2O1	61.5% (active)
CO[C@H]1CN(C)C(=O)c2ccc(NC(=O)NC(C)C)cc2OC[C@@H](C)N(C(=O)CN(C)C)C[C@H]1C	8.16% (inactive)
COc1cccc(NC(=O)N2CC[C@@H]3[C@@H](CO)N(C)c4ccc(-c5cccc(F)c5)cc4[C@@H]32)c1	-0.284% (inactive)
CCS(=O)(=O)N1CC2(CN(C(=O)c3ccc(F)cc3)[C@H](CO)c3c2c2ccc(OC)cc2n3C)C1	-3.98% (inactive)
COc1ccc(CN(C)C[C@@H]2OCCCC[C@@H](C)Oc3ccc(NS(=O)(=O)c4ccc(C)cc4)cc3C(=O)N([C@@H](C)CO)C[C@H]2C)cc1	-18.8% (inactive)
CNC[C@H]1Oc2ccc(N(C)C)cc2CC(=O)N([C@@H](C)CO)C[C@@H]1C	14.1% (inactive)
Cc1noc(C)c1NC(=O)Nc1ccc2c(c1)CC(=O)N([C@@H](C)CO)C[C@@H](C)[C@@H](CN(C)Cc1ccc(Cl)c(Cl)c1)O2	64.4% (active)
Cc1ccc(C)c(Cn2nnc3c(=O)[nH]c(C(=O)Nc4ccc(F)cc4)nc32)c1	-4.91% (inactive)
Cc1ccc(S(=O)(=O)N(C)C[C@@H]2Oc3c(NC(=O)c4ccncc4)cccc3C(=O)N([C@@H](C)CO)C[C@@H]2C)cc1	-2.33% (inactive)
C[C@@H]1CN([C@@H](C)CO)C(=O)Cc2cc(NC(=O)Nc3ccc4c(c3)OCO4)ccc2O[C@@H]1CN(C)CC1CCCCC1	-9.05% (inactive)
Clc1ccc(Nc2ccc3ccccc3n2)cc1	-53.3% (inactive)
CCCN1CCN(CCCNC(=O)CN2C(=O)COc3ccccc32)CC1	5.75% (inactive)
C[C@H](CO)N1C[C@H](C)[C@@H](CN(C)Cc2ccc(-c3ccccc3)cc2)Oc2ccc(NC(=O)CCCN(C)C)cc2CC1=O	4.89% (inactive)
O=C1/C(=C/c2ccc(F)cc2)SC(=S)N1CCCC(=O)N1CCCCC1CCO (stereo not drawn)	-2.88% (inactive)
CCN1/C(=C\c2ccc3ccccc3[n+]2CC)Sc2cc(C)ccc21	56.7% (active)
CCOC(=O)CN/C=C(\C#N)c1ccc(F)cc1	-7.7% (inactive)
CCCNC(=O)N1CC2(C1)[C@@H](c1ccccc1)[C@@H](CO)N2C(=O)CC1CC1	2.39% (inactive)
C[C@H](CO)N1C[C@H](C)[C@H](CN(C)C(=O)Nc2ccc3c(c2)OCO3)Oc2cc(C#Cc3ccncc3)ccc2S1(=O)=O	22.2% (inactive)
CCOc1ccc(OCc2cccc(C(=O)N(CC)CC)c2)cc1	67.8% (active)
COc1ccc2c3c(n(C)c2c1)[C@@H](CO)N(CC1CC1)CC31CN(C(=O)Nc2c(C)noc2C)C1	-1.03% (inactive)

SMILES	inhibition
O=C(Nc1ccncc1)c1cc(-c2ccccn2)nc2ccc(Br)cc12	17% (inactive)
COC(=O)c1ccc(NCc2cc(O)ccc2O)cc1	61.8% (active)
CC(CN1CCOCC1)OC(=O)c1ccc(Cl)cc1Cl (stereo not drawn)	-6.54% (inactive)
CCOC(=O)c1c(C)[nH]c2c1-c1ccccc1C(=O)C2=O	75.3% (active)
COc1ccc(OC)c(Cc2nnc(CCC(=O)NC3CCCC3)o2)c1	-17.8% (inactive)
CCS(=O)(=O)N1[C@H](CO)[C@@H](c2ccccc2)C12CN(C(=O)c1ccccc1F)C2	8.71% (inactive)
COc1ccc2c3c(n(C)c2c1)[C@@H](CO)N(C)CC31CN(S(=O)(=O)c2cccs2)C1	3.63% (inactive)
COc1ccc(C#Cc2ccc3c(c2)[C@]2(C(=O)N3)[C@H](c3ccccc3OCCO)N3[C@H](c4ccccc4)[C@H](c4ccccc4)OC(=O)[C@H]3[C@@H]2C(=O)N2CCCCCCC2)cc1	7.03% (inactive)
COc1ccc2c3c(n(C)c2c1)[C@H](CO)N(Cc1ccc(F)cc1)CC31CN(CC2CCOCC2)C1	-3.68% (inactive)
COc1cccc(S(=O)(=O)N2C[C@@H]3N[C@H](C2)C3c2ccc(-c3cccc(C(=O)N(C)C)c3)cc2)c1 (stereo partly drawn)	10.3% (inactive) and 3.54% (inactive)
C[C@H]1CN([C@@H](C)CO)C(=O)c2cc(-c3ccncc3)cnc2O[C@@H]1CN(C)C(=O)c1cccc(F)c1	-6.09% (inactive)
COC(=O)Cc1[nH]n(-c2nc3ccccc3s2)c(=O)c1C(C)=Nc1ccc(OC)cc1	67.1% (active)
C[C@H]1CN([C@@H](C)CO)C(=O)Cc2cc(NC(=O)CCCN(C)C)ccc2O[C@@H]1CN(C)Cc1ccc(-c2ccccc2)cc1	-8.76% (inactive)
COc1ccc2c3c([nH]c2c1)[C@H](CO)N(S(=O)(=O)c1cn(C)cn1)CC31CCN(CC2CC2)CC1	-3.8% (inactive)
COC(=O)C(CC#Cc1ccc2c(c1)[C@]1(C(=O)N2)[C@H](c2ccccc2OCCO)N2[C@H](c3ccccc3)[C@H](c3ccccc3)OC(=O)[C@H]2[C@@H]1C(N)=O)C(=O)OC	70.7% (active)
COc1ccc(-c2cc(NC=O)c3ncc(-c4cccc(C(=O)N(C)C)c4)n3c2)c(OC)c1	8.25% (inactive)
COC(=O)C[C@@H]1CC[C@@H]2[C@H](COc3ccc(NC(=O)Nc4cccc(F)c4)cc3C(=O)N2C)O1	33.6% (inactive)
COC(c1ccccc1)(c1ccccc1)C(Oc1nc(C)cc(C)n1)C(=O)O (stereo not drawn)	3.9% (inactive)
CN(C)CCCNC(=O)C[C@H]1CC[C@H]2[C@@H](COC[C@H](O)CN2CC2CCCCC2)O1	-0.386% (inactive)
COCC(=O)Nc1ccc2c(c1)OC[C@@H](C)N(C(=O)c1cnccn1)C[C@H](C)[C@@H](OC)CN(C)C2=O	-0.326% (inactive)
C[C@@H](NC(=O)C[C@H]1C[C@@H]2c3cc(NC(=O)c4ccc5c(c4)OCO5)ccc3O[C@@H]2[C@@H](CO)O1)c1ccccc1	2.79% (inactive)
COCC#Cc1ccc([C@@H]2[C@H](CO)N3C(=O)CN(C(=O)C4CCC4)C[C@@H]23)cc1	-1.21% (inactive)
CC[C@]1(O)C[C@@H]2CN(CCc3c([nH]c4ccccc34)[C@@](C(=O)OC)(c3cc4c(cc3OC)N(C)[C@H]3[C@@](O)(C(=O)OC)[C@H](OC(C)=O)[C@]5(CC)C=CCN6CC[C@]43[C@@H]65)C2)C1	63% (active)
